Values joined by “and” are separate entries in the source; they are usually repeats but may differ in a detail not shown here. Identical values can stand only once. Records with an inconclusive call do not appear. Active and inactive are the calls of the source. Unless noted, calls come from the whole dose curve; as a rule, active = well fitted curve in the direction sought with a large enough effect in the repeat runs; inconclusive = weak or mixed curves; inactive = no such curve, though single readings can be large; an effect the other way counts as inactive or inconclusive.
Assays:
[1] = qHTS assay to test for compound auto fluorescence at 535 nm (green) in HEK293 cells (AID 720680)
[2] = qHTS assay to test for compound auto fluorescence at 460 nm (blue) in HEK293 cell free culture (AID 720681)
Method in brief: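 Blue fluorescence (Ex 405/Em 460 nm, triamterene-equivalent) was read immediately after pin transfer of compound or DMSO into medium (DMEM, 10% FBS) without cells.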

[3] = qHTS assay to test for compound auto fluorescence at 535 nm (green) in HEK293 cell free culture (AID 720682)
Method in brief: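 Green-label autofluorescence (485 nm excitation, 535 nm emission) measured on compound added to cell-free culture medium (DMEM, 10% FBS). Output is expressed relative to fluorescein.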

[4] = qHTS assay to test for compound auto fluorescence at 590 nm (red) in HEK293 cell free culture (AID 720683)
Method in brief: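 Red-channel autofluorescence of compounds in culture medium (DMEM, 10% FBS), no cells, measured at 540/590 nm. Rose Bengal sodium is the reference fluorophore for equivalence.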

[5] = qHTS assay to test for compound auto fluorescence at 590 nm (red) in HepG2 cell free culture (AID 720684)
Method in brief: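 Cell-free; medium MEM + 10% FBS; compound or DMSO added by pintool; read Ex 540/Em 590 nm; Rose Bengal sodium as red reference fluorophore.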

[6] = qHTS assay to test for compound auto fluorescence at 460 nm (blue) in HepG2 cell free culture (AID 720685)
Method in brief: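 Cell-free plates of MEM plus 10% FBS received 23 nL compound or DMSO vehicle; blue-channel (405/460 nm) intensity scored against triamterene as reference fluorophore.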

[7] = qHTS assay to test for compound auto fluorescence at 460 nm (blue) in HepG2 cells (AID 720687)
Method in brief: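 Blue-channel autofluorescence (Ex/Em 405/460 nm, triamterene-equivalent) was measured after 1 hr compound exposure at 37 C, 5% CO2. Cells were HepG2, plated overnight at 37 C in MEM plus 10% FBS.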

[8] = biological target: Glucocorticoid receptor (Homo sapiens) (UniProt P04150); test: qHTS assay to identify small molecule agonists of the glucocorticoid receptor (GR) signaling pathway (AID 720691; active = well fitted activation curve with a large enough effect in the signal ratio in the repeat runs, not every such curve was filed as active; the % refers to the signal ratio)
Method in brief: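 Steps: seed GR-bla HeLa cells, incubate 4 h at 37 C/5% CO2; pin-transfer DMSO-dissolved compounds; incubate 18 h at 37 C; add LiveBLAzer B/G FRET substrate; after 2 h at room temperature, measure fluorescence.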

[9] = biological target: Glucocorticoid receptor (Homo sapiens) (UniProt P04150); test: qHTS assay to identify small molecule antagonists of the glucocorticoid receptor (GR) signaling pathway (AID 720692; active = well fitted inhibition curve with a large enough effect in the signal ratio in the repeat runs, not every such curve was filed as active; the % refers to the signal ratio)
Method in brief: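 Antagonism was scored as loss of dexamethasone-driven (5 nM final) reporter signal in HeLa cells bearing a glucocorticoid response element–beta-lactamase construct, after 18 h compound exposure at 37 C and 2 h FRET substrate loading.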

[10] = qHTS assay to identify small molecule antagonists of the glucocorticoid receptor (GR) signaling pathway - cell viability counter screen (AID 720693); note: nearly all actives have a fitted effect of over 55% in size
[11] = qHTS assay for identifying genotoxic compounds that show differential cytotoxicity against isogenic chicken DT40 cell lines with known DNA damage response pathways - wild type cell line (AID 743012); note: nearly all actives have a fitted effect of over 60% in size
Method in brief: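 Cytotoxicity in repair-proficient parental chicken DT40 cells serves as the comparator for Rad54/Ku70- and Rev3-deficient lines. Cells were exposed to compounds for 40 h at 37 C/5% CO2, and ATP-based luminescence (CellTiter-Glo) measured viability.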

[12] = qHTS assay for identifying genotoxic compounds that show differential cytotoxicity against isogenic chicken DT40 cell lines with known DNA damage response pathways - Rev3 mutant cell line (AID 743014); note: nearly all actives have a fitted effect of over 55% in size
[13] = qHTS assay for identifying genotoxic compounds that show differential cytotoxicity against isogenic chicken DT40 cell lines with known DNA damage response pathways - Rad54/Ku70 mutant cell line (AID 743015); note: nearly all actives have a fitted effect of over 60% in size
[14] = biological target: Androgen receptor (Homo sapiens) (UniProt P10275); test: qHTS assay to identify small molecule antagonists of the androgen receptor (AR) signaling pathway (AID 743035; active = well fitted inhibition curve with a large enough effect in the signal ratio in the repeat runs, not every such curve was filed as active; the % refers to the signal ratio)
Method in brief: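 Steps: seed AR-UAS-bla GripTite HEK293 cells, incubate 4 h at 37C; pin in test compound, then add agonist R1881; incubate 16 h at 37C; add LiveBLAzer B/G FRET substrate, 2 h at room temperature; read fluorescence.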

[15] = biological target: Androgen receptor (Homo sapiens) (UniProt P10275); test: qHTS assay to identify small molecule agonists of the androgen receptor (AR) signaling pathway (AID 743036; active = well fitted activation curve with a large enough effect in the signal ratio in the repeat runs, with a control signal flat, not every such curve was filed as active; the % refers to the signal ratio)
Method in brief: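 AR-UAS-bla HEK293 cells, plated 4 h before dosing, were treated with compound for 16 h at 37C. beta-Lactamase reporter read after 2 h with LiveBLAzer B/G FRET substrate at room temperature.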

[16] = biological target: Androgen receptor (Homo sapiens) (UniProt P10275); test: qHTS assay to identify small molecule agonists of the androgen receptor (AR) signaling pathway using the MDA cell line (AID 743040; note: nearly all actives have a fitted effect of over 20% in size); conditions: MDA-kb2 AR-luc cells, MMTV luciferase, 16 h, stronger effect = higher value
Method in brief: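 Luciferase agonist assay: 16 h compound exposure at 37C without CO2 in MDA-kb2 AR-luc cells, whose MMTV promoter responds to both AR and GR. Luminescence measured after 30 min room-temperature incubation with ONE-Glo.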

[17] = biological target: Androgen receptor (Homo sapiens) (UniProt P10275); test: qHTS assay to identify small molecule antagonists of the androgen receptor (AR) signaling pathway using the MDA cell line (AID 743042; note: nearly all actives have a fitted effect of over 55% in size)
Method in brief: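 Antagonist mode: compounds plus R1881 agonist added to MDA-kb2 AR-luc cells, incubated 16 h at 37C. Luciferase reporter luminescence quantified, with multiplexed CellTiter-Fluor readout for cell viability.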

[18] = qHTS assay to test for compound auto fluorescence at 535 nm (green) in HepG2 cell free culture (AID 720686)
[19] = qHTS assay to identify small molecule antagonists of the androgen receptor (AR) signaling pathway - cell viability counter screen (AID 743033; note: nearly all actives have a fitted effect of over 45% in size)
[20] = qHTS assay to identify small molecule antagonists of the androgen receptor (AR) signaling pathway using the MDA cell line - cell viability counter screen (AID 743041; note: nearly all actives have a fitted effect of over 45% in size)
Method in brief: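 Viability read by CellTiter-Fluor fluorescence in the same wells as the antagonist screen, added after 15.5 h of a 16 h, 37C exposure. Human breast carcinoma MDA-kb2 AR-luc cells, compounds co-dosed with agonist R1881.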
% is set by controls: 0 for no effect and ±100 for the full control effect.

Sequence of Glucocorticoid receptor (Homo sapiens) (P04150 whole entry, looked up): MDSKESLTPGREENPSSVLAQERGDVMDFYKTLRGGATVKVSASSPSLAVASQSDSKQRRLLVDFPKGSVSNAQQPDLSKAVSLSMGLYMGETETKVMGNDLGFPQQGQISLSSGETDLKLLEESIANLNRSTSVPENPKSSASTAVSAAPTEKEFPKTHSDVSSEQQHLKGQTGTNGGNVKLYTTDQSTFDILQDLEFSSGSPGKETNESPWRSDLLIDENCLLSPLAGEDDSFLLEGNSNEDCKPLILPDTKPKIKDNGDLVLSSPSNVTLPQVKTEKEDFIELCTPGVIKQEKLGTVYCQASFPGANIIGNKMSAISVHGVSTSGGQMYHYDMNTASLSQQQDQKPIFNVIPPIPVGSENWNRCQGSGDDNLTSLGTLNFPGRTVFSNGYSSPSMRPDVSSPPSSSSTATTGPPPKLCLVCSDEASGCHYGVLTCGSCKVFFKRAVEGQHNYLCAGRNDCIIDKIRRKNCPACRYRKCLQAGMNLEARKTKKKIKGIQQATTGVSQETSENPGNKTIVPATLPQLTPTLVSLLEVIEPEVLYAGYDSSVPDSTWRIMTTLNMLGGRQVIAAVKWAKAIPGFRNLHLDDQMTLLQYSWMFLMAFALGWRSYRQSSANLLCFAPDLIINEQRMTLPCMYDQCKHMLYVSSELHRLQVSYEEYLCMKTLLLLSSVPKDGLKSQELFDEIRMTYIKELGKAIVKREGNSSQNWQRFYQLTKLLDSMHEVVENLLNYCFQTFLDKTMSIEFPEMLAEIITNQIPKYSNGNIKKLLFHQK
Sequence of Androgen receptor (Homo sapiens) (P10275 whole entry, looked up): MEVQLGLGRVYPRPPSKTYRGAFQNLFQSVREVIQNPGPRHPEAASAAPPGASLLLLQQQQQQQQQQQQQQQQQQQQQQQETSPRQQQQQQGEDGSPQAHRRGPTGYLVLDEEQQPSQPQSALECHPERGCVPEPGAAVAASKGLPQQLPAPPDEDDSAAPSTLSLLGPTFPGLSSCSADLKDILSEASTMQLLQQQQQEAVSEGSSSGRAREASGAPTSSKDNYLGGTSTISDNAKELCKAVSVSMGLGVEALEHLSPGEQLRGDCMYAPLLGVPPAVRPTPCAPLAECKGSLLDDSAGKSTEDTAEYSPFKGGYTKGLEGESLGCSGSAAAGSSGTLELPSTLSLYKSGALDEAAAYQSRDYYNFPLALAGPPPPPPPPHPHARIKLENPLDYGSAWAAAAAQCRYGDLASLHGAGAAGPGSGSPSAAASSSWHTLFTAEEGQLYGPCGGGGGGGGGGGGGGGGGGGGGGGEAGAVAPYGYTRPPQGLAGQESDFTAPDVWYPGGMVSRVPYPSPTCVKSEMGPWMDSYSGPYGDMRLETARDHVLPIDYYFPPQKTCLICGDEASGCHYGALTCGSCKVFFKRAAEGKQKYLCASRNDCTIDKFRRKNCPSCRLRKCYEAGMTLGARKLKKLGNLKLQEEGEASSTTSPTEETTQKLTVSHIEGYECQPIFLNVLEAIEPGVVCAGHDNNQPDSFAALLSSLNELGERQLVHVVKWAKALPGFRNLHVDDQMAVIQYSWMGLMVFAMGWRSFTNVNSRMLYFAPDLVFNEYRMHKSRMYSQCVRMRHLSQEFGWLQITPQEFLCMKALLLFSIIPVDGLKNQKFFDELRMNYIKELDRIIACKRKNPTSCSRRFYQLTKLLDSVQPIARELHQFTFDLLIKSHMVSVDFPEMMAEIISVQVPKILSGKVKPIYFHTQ

CC(C)(CO)CO
inactive: outcome [1] | Potency [2] | outcome [3] | outcome [4] | outcome [5] | Potency [6] | Potency [7] | outcome [8] | Potency [9] | Potency [10] | Potency [11] | Potency [12] | Potency [13] | Potency [14] | Potency [15] | activity change ([16]; at 70.3 µM (top of the series)) 0.0392% and -0.381% | Potency [17]

CCn1cc(C(=O)O)c(=O)c2cc3c(cc21)OCO3
inactive: outcome [1] | Potency [2] | outcome [3] | outcome [4] | outcome [5] | Potency [6] | outcome [18] | Potency [7] | Potency [10] | Potency [12] | Potency [13] | Potency [19]

COc1ccc([C@@H]2CC(=O)c3c(O)cc(O[C@@H]4O[C@H](CO[C@@H]5O[C@@H](C)[C@H](O)[C@@H](O)[C@H]5O)[C@@H](O)[C@H](O)[C@H]4O)cc3O2)cc1OC
inactive: outcome [1] | Potency [2] | outcome [3] | outcome [4] | outcome [5] | Potency [6] | Potency [7] | Potency [10] | Potency [12] | Potency [13]

CC(=O)OCc1ccc2c(c1)OCO2
inactive: outcome [1] | Potency [2] | outcome [3] | outcome [4] | outcome [5] | Potency [6] | Potency [7] | outcome [8] | Potency [9] | Potency [10] | Potency [11] | Potency [12] | Potency [13] | Potency [20]

CC(=O)C(C)C
inactive: outcome [1] | outcome [3] | outcome [4] | outcome [5] | Potency [6] | outcome [18] | Potency [7] | outcome [8] | Potency [9] | Potency [10] | Potency [11] | Potency [12] | Potency [13] | Potency [19]

Cc1ccccc1Cl
inactive: outcome [1] | Potency [2] | outcome [3] | outcome [4] | outcome [5] | Potency [6] | Potency [7] | outcome [8] | Potency [9] | Potency [10] | Potency [11] | Potency [12] | Potency [13] | Potency [14] | Potency [15] | activity change ([16]; at 70.3 µM (top of the series)) -0.0268% | activity change ([16]; at 95 µM (top of the series)) -0.806% | Potency [20] | Potency [17]

CC1(C)[C@@H](O[C@H]2O[C@H](C(=O)O)[C@@H](O)[C@H](O)[C@H]2O[C@@H]2O[C@H](C(=O)O)[C@@H](O)[C@H](O)[C@H]2O)CC[C@]2(C)[C@H]3C(=O)C=C4[C@@H]5C[C@@](C)(C(=O)O)CC[C@]5(C)CC[C@@]4(C)[C@]3(C)CC[C@@H]12
inactive: outcome [1] | Potency [2] | outcome [3] | outcome [4] | outcome [5] | Potency [6] | outcome [18] | Potency [7] | Potency [10] | Potency [11] | Potency [12] | Potency [13] | Potency [20]

O=C1OC(=O)c2c(Cl)c(Cl)c(Cl)c(Cl)c21
inactive: outcome [1] | Potency [2] | outcome [3] | outcome [4] | outcome [5] | Potency [6] | Potency [7] | Potency [10] | Potency [11] | Potency [12] | Potency [13] | Potency [19]

C=C(C)CC(C)(C)C
inactive: outcome [1] | Potency [2] | outcome [3] | outcome [4] | outcome [5] | Potency [6] | Potency [7] | outcome [8] | Potency [9] | Potency [10] | Potency [11] | Potency [12] | Potency [13] | Potency [19]
